Test results reported in the supplement of paper PMC13380429.

Each compound was assayed on Vero E6 infected with SARS-CoV-2 (assay: morphology score (similarity to uninfected cells); higher = more like uninfected cells). Conditions: 24 h.

Structure (SMILES) | morphology score
O=C(Nc1ccc(N2CCC(C(=O)N3CCOCC3)CC2)cc1)c1cnc(Oc2ccccc2)nc1 (10 µM) | -0.02
CCc1c(C(=O)C(N)=O)c2c(OCC(=O)O)cccc2n1Cc1ccccc1 [varespladib] (10 µM) | 0.0669
COc1cc2c(cc1OC(C)C)[C@H](c1ccc(Cl)cc1)N(c1ccc(N(C)C[C@H]3CC[C@H](N4CCN(C)C(=O)C4)CC3)cc1)C(=O)C2 (0.833333 µM) | 0.244
C/C(O)=C(\C#N)C(=O)Nc1cc(Br)ccc1Br (10 µM) | 0.00477
C[C@@H]1NC(C)(C)CO[C@@]1(O)c1cccc(Cl)c1 [radafaxine] (10 µM) | -0.0433
O=C(O)c1cc(O)c2c3nc4ccccc4oc-3cc(=O)c2n1 [pirenoxine] (10 µM) | 0.0951

Each compound was assayed on Vero E6 infected with SARS-CoV-2 (assay: SARS-CoV-2 infection rate relative to infected DMSO; higher = more infection, active = 60 or less). Conditions: 24 h.

Structure (SMILES) | SARS-CoV-2 infection rate
OCCC#Cc1nc(-c2ccc(F)cc2)c(-c2ccncc2)n1CCCc1ccccc1 (10 µM) | 101% (inactive)
C[C@@H](N)Cc1c[nH]c2ccc(O)cc12 [alpha-methylserotonin] (10 µM) | 97% (inactive)
Cc1ccc(-c2n[nH]c3c2C(c2cccc(O)c2)N(c2ccc(C(=O)O)cc2)C3=O)cc1 (stereo unspecified) (10 µM) | 91.5% (inactive)
CC1(C)Oc2ccc(C#N)cc2[C@@H](N2CCCC2=O)[C@@H]1O [levcromakalim] (10 µM) | 97% (inactive)
NC(N)=Nc1nc(CSCC/C(N)=N/S(N)(=O)=O)cs1 [famotidine] (10 µM) | 106% (inactive)
CC(C)c1nc(N(C)S(C)(=O)=O)nc(-c2ccc(F)cc2)c1/C=C/[C@@H](O)C[C@@H](O)CC(=O)O [rosuvastatin] (0.833333 µM) | 99% (inactive)
Cc1cc(-c2ncc(CC(=O)Nc3ccc(-c4cnccn4)cn3)cc2C)ccn1 (10 µM) | 111% (inactive)
O=C(C[S+]([O-])Cc1ccco1)NC/C=C\COc1cc(CN2CCCCC2)ccn1 (stereo unspecified) [lafutidine] (10 µM) | 94% (inactive)
CC1(C)S[C@@H]2[C@H](NC(=O)[C@H](NC(=O)N3CCNC3=O)c3ccccc3)C(=O)N2[C@H]1C(=O)O [azlocillin] (10 µM) | 104% (inactive)
CCCCCCCCCCCCCCCC[n+]1ccccc1 [cetylpyridinium] (0.833333 µM) | 86% (inactive)
Cc1ccc(S(=O)(=O)NC2c3ccccc3Oc3ccccc32)cc1 (10 µM) | 95.5% (inactive)
O=C1c2c(O)cccc2C([C@@H]2O[C@H](CO)[C@@H](O)[C@H](O)[C@H]2O)c2cc(CO)cc(O)c21 (stereo partly specified) [aloin] (10 µM) | 116% (inactive)
N#CCCCSC(=N)N [kevetrin] (10 µM) | 92% (inactive)
CC(C)(C)c1ccc(O)cc1 [4-tert-butylphenol] (10 µM) | 110% (inactive)
Cc1c(Cl)cccc1Nc1ccccc1C(=O)O [tolfenamic-acid] (10 µM) | 110% (inactive)
CC(O)(P(=O)(O)O)P(=O)(O)O [etidronic-acid] (10 µM) | 103% (inactive)
COc1ccc(CCN)cc1OC [homoveratrylamine] (10 µM) | 118% (inactive)
O=C(OOC(=O)c1ccccc1)c1ccccc1 [benzoyl-peroxide] (10 µM) | 97.5% (inactive)
CCC(=O)NC1CCc2cccc(OC)c2C1 (stereo unspecified) (10 µM) | 93.5% (inactive)
Cc1cc(-c2cc(O)ccc2Cl)cc2nnc(Nc3ccc(OCCN4CCCC4)cc3)nc12 (0.833333 µM) | 103% (inactive)

Structure (SMILES) | SARS-CoV-2 infection rate
CNS(=O)(=O)CCc1ccc2[nH]cc(C3CCN(C)CC3)c2c1 [naratriptan] (10 µM) | 104% (inactive)
c1nc(CC2CCNCC2)c[nH]1 [immepip] (10 µM) | 101% (inactive)
O=C(O)[C@H]1O[C@@H](Oc2cc3oc(-c4ccccc4)cc(=O)c3c(O)c2O)[C@H](O)[C@@H](O)[C@@H]1O [baicalin] (10 µM) | 100% (inactive)
O=C(NCNC(=O)NC1C(=O)NC(=O)N1CO)NC1C(=O)NC(=O)N1CO (stereo unspecified) [imidurea] (10 µM) | 108% (inactive)
COc1cccc([C@H](O)C2CCN(CCc3ccc(F)cc3)CC2)c1OC [volinanserin] (10 µM) | 110% (inactive)
CN[C@@H](C)[C@H]1[C@H](O)C[C@@]2(C)[C@@H]3CC[C@H]4C(C)(C)[C@@H](NC)CC[C@@]45C[C@@]35CC[C@]12C [cyclovirobuxin-D] (10 µM) | 97% (inactive)
C[C@]12CC[C@@H]3c4ccc(O)cc4CC[C@H]3[C@@H]1C[C@@H](O)[C@@H]2O [estriol] (10 µM) | 108% (inactive)
CCCOC(C(=O)OC1CCN(C)CC1)(c1ccccc1)c1ccccc1 [propiverine] (10 µM) | 41% (active)
CC(C)NC[C@@H](O)COc1ccccc1-n1cccc1 (racemic) [isamoltane] (10 µM) | 114% (inactive)
CCCNS(=O)(=O)Nc1ncnc(OCCOc2ncc(Br)cn2)c1-c1ccc(Br)cc1 [macitentan] (10 µM) | 112% (inactive)
CC(C)=CCc1c(O)cc(O)c2c(=O)c(O)c(-c3ccc(C(F)(F)F)cc3)oc12 (0.833333 µM) | 104% (inactive)
CCOC1O[C@H]([C@@H](COCc2ccccc2)OCc2ccccc2)[C@H](OCc2ccccc2)[C@H]1O (stereo partly specified) [tribenoside] (10 µM) | 102% (inactive)
CCCCCCCCCCCC(=O)N(CCO)CCO [lauric-diethanolamide] (10 µM) | 108% (inactive)
CC[C@@H](c1ccc(F)c(F)c1)n1c(C(=O)OC)c(-c2ccno2)[nH]c1=S (10 µM) | 93.5% (inactive)
O=C(Nc1ccc(N2CCC(C(=O)N3CCOCC3)CC2)cc1)c1cnc(Oc2ccccc2)nc1 (10 µM) | 114% (inactive)
CCc1c(C(=O)C(N)=O)c2c(OCC(=O)O)cccc2n1Cc1ccccc1 [varespladib] (10 µM) | 108% (inactive)
COc1cc2c(cc1OC(C)C)[C@H](c1ccc(Cl)cc1)N(c1ccc(N(C)C[C@H]3CC[C@H](N4CCN(C)C(=O)C4)CC3)cc1)C(=O)C2 (0.833333 µM) | 93.5% (inactive)
C/C(O)=C(\C#N)C(=O)Nc1cc(Br)ccc1Br (10 µM) | 105% (inactive)
C[C@@H]1NC(C)(C)CO[C@@]1(O)c1cccc(Cl)c1 [radafaxine] (10 µM) | 110% (inactive)
O=C(O)c1cc(O)c2c3nc4ccccc4oc-3cc(=O)c2n1 [pirenoxine] (10 µM) | 102% (inactive)
